ELG1 genotoxic: genotoxicity induction in ELG1-luciferase HEK293T cells; HEK293T ELG1-luciferase reporter, luminescence, 16 h; Potency, µM (titrated, usually from 46 µM), hits mostly activators; 330,000 tested, 1.3% active; AID 504466; note: nearly all actives have a fitted effect of over 60% in size
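Screening used a luciferase reporter fused to human ELG1 in HEK293T cells. Luminescence was read on a CCD plate imager after 16 hr exposure and 30 min ONE-Glo incubation.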
Luc counter: blocks Kinase-Glo luciferase, a counter-screen artifact. Potency, µM (top dose mostly 38.3 µM), usual class: inhibitors. 200,000 tested, 0.28% active. Kinase-Glo luciferase, ATP luminescence, 8 min. Q27757; note: nearly all actives have a fitted effect of over 60% in size
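Kinase-Glo luciferase light output from ATP and luciferin was measured with 10 uM ATP, within the enzyme's linear range. Buffer: 50 mM imidazole pH 7.2, 50 mM KCl, 7 mM MgCl2, 0.01% Tween 20, 0.05% BSA; luminescence read after 8 min at ambient temperature.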
SMN2 splice up: enhancers of SMN2 splice variant expression; HEK293 SMN2-luciferase splicing reporter, luminescence, 30-36 h; Potency, µM (series often up to 46.1 µM), hits mostly activators; 210,000 tested, 2.8% active; note: nearly all actives have a fitted effect of over 55% in size
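qHTS luciferase splicing reporter: luminescence rises when SMN2 exon 7 is included in transfected HEK293 cells. Compound exposure lasted 30-36 h at 37C, with 4.5 mM final sodium butyrate as control, followed by a ONE-Glo read.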
NPC1 promoter act: activators of NPC1 promoter; Potency, µM (series often up to 9.22 µM), usual class: activators; Huh7 NPC1 promoter luciferase reporter, 24 h; 320,000 tested, 2.4% active; AID 485313; note: nearly all actives have a fitted effect of over 60% in size
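Cells: Huh7 expressing luciferase under the NPC1 promoter, 1500/well. Seeded 2 h, compound added, incubated 24 h at 37 °C. Luciferase reagent, 10 min ambient, then luminescence.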
Rab9 promoter act: activators of Rab9 promoter; Huh7 Rab9 promoter-luciferase reporter, luminescence, 24 h; 320,000 tested, 2.8% active; Potency, µM (highest dose often 9.22 µM), usual class: activators; AID 485297; note: nearly all actives have a fitted effect of over 60% in size
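Cell-based reporter: Huh7 stable for Rab9 promoter-driven luciferase, plated in reduced-serum medium with 10% FBS at 1500 cells/well, compound-treated 24 h at 37 °C, luminescence read after 10 min reagent.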
FLuc modulator: firefly luciferase modulation, counter-screen for miR-21 project; Potency, µM (series often up to 57.5 µM), hits mostly inhibitors; P08659; 360,000 tested, 6.9% active; purified FLuc, Km substrates, luminescence inhibition; note: nearly all actives have a fitted effect of over 55% in size
Target sequence (P08659 whole entry, looked up): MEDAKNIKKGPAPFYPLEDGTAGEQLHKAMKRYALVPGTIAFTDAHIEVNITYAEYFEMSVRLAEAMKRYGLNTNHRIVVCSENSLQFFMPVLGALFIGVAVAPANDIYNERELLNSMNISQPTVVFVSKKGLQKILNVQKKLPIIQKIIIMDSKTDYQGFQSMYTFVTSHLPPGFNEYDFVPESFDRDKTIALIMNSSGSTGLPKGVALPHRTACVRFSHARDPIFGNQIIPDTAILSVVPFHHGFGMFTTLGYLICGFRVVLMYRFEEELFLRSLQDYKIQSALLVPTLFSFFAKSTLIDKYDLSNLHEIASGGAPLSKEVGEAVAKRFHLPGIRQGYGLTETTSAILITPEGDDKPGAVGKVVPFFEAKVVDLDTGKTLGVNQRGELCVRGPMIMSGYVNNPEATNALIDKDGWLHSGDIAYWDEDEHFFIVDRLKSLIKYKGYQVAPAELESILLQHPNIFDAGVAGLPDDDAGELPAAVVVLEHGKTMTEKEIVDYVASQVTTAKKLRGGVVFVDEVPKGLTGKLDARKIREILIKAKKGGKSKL
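Purified P. pyralis luciferase (10nM final) with 10uM D-luciferin and 10uM ATP (Km levels) in 50mM Tris acetate pH 7.5, 10mM Mg acetate, 0.01% Tween-20, 0.05% BSA; qHTS 6-point titration, ~60 µM downward; luminescence read.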
Of the large screens only hits and unclear results are named; the others gave an inactive call. The list is not random: actives were taken first. Their share in the collection is about 7.3%. Calls come from the whole dose curve; as a rule, active = well fitted curve in the direction sought with a large enough effect; inconclusive = small, poorly fitted or top-dose-only effect, or another doubt; inactive = no such curve, though single readings can be large; an effect the other way counts as inactive or inconclusive.

CCN(CC(=O)Nc1cc(Cl)ccc1C)C(=O)C1CC1	none (no result: Luc counter, SMN2 splice up)
CC1=NN(C(N)=S)C(=O)C1N=Nc1c(Cl)cc([N+](=O)[O-])cc1Cl (stereo not drawn)	NPC1 promoter act inconclusive, Rab9 promoter act inconclusive, FLuc modulator 13µM (no result: Luc counter, SMN2 splice up)
CCc1ccc(S(=O)(=O)c2nnn3c2nc(N2CCC(C(N)=O)CC2)c2cc(Cl)ccc23)cc1	none (no result: ELG1 genotoxic, Luc counter, NPC1 promoter act, Rab9 promoter act)
COc1ccccc1C(=O)Oc1c(Sc2ccccc2)c(C)nn1C(C)(C)C	none (no result: ELG1 genotoxic, Luc counter, NPC1 promoter act, Rab9 promoter act)
Cc1ccc(C(=O)Nc2cccc(-c3cnc4ccccc4n3)c2)cc1	FLuc modulator inconclusive
O=C(c1ccc2ccccc2n1)N1CCN(Cc2c(F)cccc2Cl)CC1	none (no result: Luc counter, SMN2 splice up)
CC(C)(C)c1ccc(OCC(=O)Nc2ccc(-c3nc4cccnc4o3)cc2)cc1	none (no result: ELG1 genotoxic, NPC1 promoter act, Rab9 promoter act)
CCc1ccccc1Nc1cc(C(=O)NCc2ccccn2)c2ccccc2n1	FLuc modulator 16.9µM
O=C(Nc1ccc(-c2cn3ccccc3n2)cc1)c1ccco1	ELG1 genotoxic inconclusive, Luc counter 10µM, SMN2 splice up 11µM, NPC1 promoter act 2.8µM, Rab9 promoter act 3.2µM, FLuc modulator 2.4µM
CCOC(=O)C1=C(COC(=O)COc2ccccc2OCC)NC(=O)NC1C (stereo not drawn)	none (no result: Luc counter, SMN2 splice up)
CCS(=O)(=O)c1nc2ccccc2n1CC(=O)N1CCOCC1	none
Clc1ccc(-n2ncc3c(NCCN4CCOCC4)ncnc32)cc1	ELG1 genotoxic 3.66µM, FLuc modulator 6.75µM
COc1ccc(-c2nn(-c3ccccc3)cc2C(=O)Nc2ccc(C(=O)O)cc2)cc1	FLuc modulator 11µM (no result: Luc counter, SMN2 splice up)
CCc1ccc(C(=O)NC(=S)NCc2cccnc2)cc1	FLuc modulator inconclusive (no result: Luc counter, SMN2 splice up)
CC(C)C(NC(=O)c1ccco1)C(=O)OCC(=O)c1ccccc1 (stereo not drawn)	FLuc modulator 17µM (no result: Luc counter, SMN2 splice up)
Cc1c(C(=O)OCC(=O)NC(=O)NC2CCCCC2)cccc1[N+](=O)[O-]	none (no result: Luc counter, SMN2 splice up, NPC1 promoter act, Rab9 promoter act, FLuc modulator)
CCCCN(C(=O)CN1C(=O)C2CC=CCC2C1=O)c1c(N)n(CCC)c(=O)[nH]c1=O (stereo not drawn)	none
CC(C)(C)C1=NN(c2ccc([N+](=O)[O-])cc2)C(c2ccccc2)C1 (stereo not drawn)	none
O=C(Nc1cc(Cl)cc(Cl)c1)C1C2C=CC3(O2)C1C(=O)N(CCCN1CCOCC1)C3C(=O)NC1CCCCC1 (stereo not drawn)	none (no result: Luc counter, SMN2 splice up)
CC(C)C(=O)N1CCN(c2nc3ccc(Cl)cc3s2)CC1	ELG1 genotoxic inconclusive, NPC1 promoter act 2.51µM, Rab9 promoter act inconclusive, FLuc modulator inconclusive (no result: Luc counter, SMN2 splice up)
Cc1cc(C(=O)CN2C(=O)C(=O)N(Cc3ccco3)C2=O)c(C)n1CCc1ccccc1	Rab9 promoter act inconclusive (no result: Luc counter, SMN2 splice up)
Cc1[nH]n(-c2ccccc2)c(=O)c1-c1ccc(Cl)cc1	FLuc modulator inconclusive
Cc1cccc(OCCCC(=O)NC(C)c2ccccc2)c1 (stereo not drawn)	none
O=C(CCN1C(=O)c2ccccc2S1(=O)=O)Nc1ccc(F)c([N+](=O)[O-])c1	none (no result: Luc counter, SMN2 splice up)
O=C(Nc1nc2ccccc2n1CCOc1ccccc1Cl)c1ccccc1	FLuc modulator 4.78µM (no result: ELG1 genotoxic, Luc counter, NPC1 promoter act, Rab9 promoter act)
Clc1ccc(/C=N/Nc2nnc(-c3ncc[nH]3)c3ccccc23)cc1	SMN2 splice up inconclusive, NPC1 promoter act 4.5µM, Rab9 promoter act 2.8µM, FLuc modulator 0.85µM
Cc1cc(NC(=O)c2ccccc2F)ccc1-c1nc2ccccc2s1	FLuc modulator 0.67µM (no result: ELG1 genotoxic, Luc counter, SMN2 splice up, NPC1 promoter act, Rab9 promoter act)
Cc1cc(C(=O)COc2cccnc2[N+](=O)[O-])c(C)n1-c1ccccc1F	FLuc modulator 6.01µM (no result: Luc counter, SMN2 splice up)
Clc1ccc(-c2cn3ccccc3n2)cc1	ELG1 genotoxic inconclusive, NPC1 promoter act 0.708µM, Rab9 promoter act 0.447µM, FLuc modulator 0.675µM (no result: Luc counter, SMN2 splice up)
O=c1c2ccccc2nc(/C=C/c2cccc(Br)c2)n1CCCO	none (no result: Luc counter, SMN2 splice up)
CSc1nnc(N2C(=O)C(O)=C(C(=O)c3ccco3)C2c2ccccc2)s1 (stereo not drawn)	none (no result: Luc counter, SMN2 splice up)
COCCCn1cnc2oc3nc4ccccc4nc3c2c1=O	ELG1 genotoxic 2.06µM, SMN2 splice up 10µM, NPC1 promoter act 1.58µM, Rab9 promoter act 0.631µM, FLuc modulator 7.57µM
COc1ccc(-c2c(C)cc3oc(=O)cc(-c4ccccc4)c3c2C)cc1	none (no result: SMN2 splice up, NPC1 promoter act, Rab9 promoter act, FLuc modulator)
O=C(Nc1cccc2ccccc12)c1ccc(OC(=S)N2CCOCC2)cc1	FLuc modulator 10.7µM
CCn1c(C)cc(/C=C2\NC(=O)N(Cc3ccccc3)C2=O)c1C	none

Compound activity: PubChem, National Center for Advancing Translational Sciences (NCATS)
